According to ChEMBL document CHEMBL1157539, “Thousands of chemical starting points for antimalarial lead identification” (Nature, 2010):

Tests used:
Type in all cases: functional
Plasmodium falciparum [1] = experiment: GSK_TCMDC: Inhibition of Plasmodium falciparum 3D7 in whole red blood cells, using parasite LDH activity as an index of growth. Test compounds present at 2uM
Plasmodium falciparum [2] = experiment: GSK_TCMDC: Inhibition of Plasmodium falciparum Dd2 in whole red blood cells, using parasite LDH activity as an index of growth. Test compounds present at 2uM
HepG2 = experiment: GSK_TCMDC: Percent inhibition of human HepG2 cell line. Test compounds present at 10uM.

COC(=O)c1cccc(CNCc2ccc(-c3ccc(-c4nc5ccccc5[nH]4)s3)cc2)c1.O=C(O)C(F)(F)F
Inhibition (Plasmodium falciparum [1]): 100% | Inhibition (Plasmodium falciparum [2]): 79% | Inhibition (HepG2): 20%

Cc1cc(-c2ccc(S(=O)(=O)Nc3cc4c(cc3OC(C)C)CCN(C)CC4)cc2)ccc1Cl.Cl
Inhibition (Plasmodium falciparum [1]): 90% | Inhibition (Plasmodium falciparum [2]): 19% | Inhibition (HepG2): 33%

COc1cc(NC(=O)c2ccc3oc4ccccc4c3c2)ccc1OCCN1CCCCC1.Cl
Inhibition (Plasmodium falciparum [1]): 89% | Inhibition (Plasmodium falciparum [2]): 11% | Inhibition (HepG2): 12%

Cc1ccccc1N1CCN(c2ccc(C(=O)Nc3ccccc3)cc2)CC1
Inhibition (Plasmodium falciparum [1]): 89% | Inhibition (Plasmodium falciparum [2]): 91% | Inhibition (HepG2): 22%

COc1ccc2nccc(N(C)CC3(O)CCN(CCc4ccc5c(c4)OCCO5)CC3)c2n1.Cl
Inhibition (Plasmodium falciparum [1]): 100% | Inhibition (Plasmodium falciparum [2]): 96% | Inhibition (HepG2): 15%

CCOc1ccc(-c2nonc2NC(=O)c2ccc(F)cc2)cc1OCC
Inhibition (Plasmodium falciparum [1]): 100% | Inhibition (Plasmodium falciparum [2]): 99% | Inhibition (HepG2): 36%

CN1CCC(Oc2ccc(CN3CC[C@H](NC(=O)c4ccc(Cl)c(Cl)c4)C3)c3ccccc23)C1.O=C(O)C(F)(F)F (some centres undefined)
Inhibition (Plasmodium falciparum [1]): 100% | Inhibition (Plasmodium falciparum [2]): 82% | Inhibition (HepG2): 52%

CC(=O)c1ccc(-c2ccc(C(=O)NCCCCN3CCC(c4ccc5c(c4OCC(N)=O)CCCC5)CC3)cc2)s1
Inhibition (Plasmodium falciparum [1]): 90% | Inhibition (Plasmodium falciparum [2]): 4% | Inhibition (HepG2): 26%

O=C(N[C@@H](Cc1ccccc1)C(=O)NCCN1CCCCC1)c1ccc(O)c(-c2ccc(Cl)c(Cl)c2)c1
Inhibition (Plasmodium falciparum [1]): 99% | Inhibition (Plasmodium falciparum [2]): 97% | Inhibition (HepG2): 6%

Cl.O=C(c1ccc(Cl)cc1)C1CCN(CCCOc2ccc3c(c2)CCNCC3)CC1
Inhibition (Plasmodium falciparum [1]): 93% | Inhibition (Plasmodium falciparum [2]): 23% | Inhibition (HepG2): 78%

CCOC(=O)c1ccc(NCc2ccccn2)cc1
Inhibition (Plasmodium falciparum [1]): 99% | Inhibition (Plasmodium falciparum [2]): 0% | Inhibition (HepG2): 0%

CC(C)C[C@H](NC(=O)OC(C)(C)C)C(=O)Nc1ccc(Cc2ccc(NC(=O)[C@H](CC(C)C)NC(=O)OC(C)(C)C)cc2)cc1
Inhibition (Plasmodium falciparum [1]): 94% | Inhibition (Plasmodium falciparum [2]): 88% | Inhibition (HepG2): 0%

CCc1c(CCNCCCCCCNCCc2ccc(OC)cc2)ccc(OC)c1OC.Cl
Inhibition (Plasmodium falciparum [1]): 98% | Inhibition (Plasmodium falciparum [2]): 0% | Inhibition (HepG2): 16%

Nc1nc(N)c2nc(C3CC=CCC3)c(N)nc2n1 (centres undefined)
Inhibition (Plasmodium falciparum [1]): 95% | Inhibition (Plasmodium falciparum [2]): 0% | Inhibition (HepG2): 67%

O=C(O)C(F)(F)F.Oc1ccc(CCNc2nc(NCc3ccccc3-c3ccccc3)nc(N3CCCNCC3)n2)cc1
Inhibition (Plasmodium falciparum [1]): 95% | Inhibition (Plasmodium falciparum [2]): 20% | Inhibition (HepG2): 26%

O=S(=O)(c1ccc(OC(F)(F)F)cc1)C1CC2CCC(C1)N2S(=O)(=O)c1ccc(Cl)c(C(F)(F)F)c1 (centres undefined)
Inhibition (Plasmodium falciparum [1]): 100% | Inhibition (Plasmodium falciparum [2]): 95% | Inhibition (HepG2): 1%

CC(C)c1ccc(NC(=O)NC2CCN(CCCCCN(C)C(=O)/C=C/c3ccc(Cl)c(Cl)c3)C2)cc1 (centres undefined)
Inhibition (Plasmodium falciparum [1]): 99% | Inhibition (Plasmodium falciparum [2]): 3% | Inhibition (HepG2): 28%

CCCN(Cc1nnc(-c2ccco2)o1)C(=O)C1CCCN(C(=O)c2ccc(Cl)cc2)C1 (centres undefined)
Inhibition (Plasmodium falciparum [1]): 96% | Inhibition (Plasmodium falciparum [2]): 96% | Inhibition (HepG2): 0%

COc1ccc(CCOc2c(C)nc(N)nc2N)cc1OC.Cl
Inhibition (Plasmodium falciparum [1]): 96% | Inhibition (Plasmodium falciparum [2]): 22% | Inhibition (HepG2): 66%

O=[N+]([O-])c1ccc2nc(Nc3ccc(Cl)c(Cl)c3)c(Nc3ccc(Cl)c(Cl)c3)nc2c1
Inhibition (Plasmodium falciparum [1]): 100% | Inhibition (Plasmodium falciparum [2]): 99% | Inhibition (HepG2): 1%

NC1CCN(Cc2cccc(-c3csc(-c4nc5ccccc5[nH]4)c3)c2)C1.O=C(O)C(F)(F)F (centres undefined)
Inhibition (Plasmodium falciparum [1]): 99% | Inhibition (Plasmodium falciparum [2]): 10% | Inhibition (HepG2): 10%

NC(=O)c1ccc(C(=O)Nc2cccc(-c3ccc(-c4nc5cc(C(F)(F)F)ccc5[nH]4)cc3)c2)cc1
Inhibition (Plasmodium falciparum [1]): 100% | Inhibition (Plasmodium falciparum [2]): 31% | Inhibition (HepG2): 35%

CCCC(C(CC1CCC(C)CC1)C(=O)NC(CCCNc1ncccn1)C(=O)Nc1nccs1)N(O)C=O (centres undefined)
Inhibition (Plasmodium falciparum [1]): 98% | Inhibition (Plasmodium falciparum [2]): 98% | Inhibition (HepG2): 10%

Cc1c(OC(C)C)nc2ccccc2c1C(=O)N[C@H](c1cccc(F)c1)C1CC1
Inhibition (Plasmodium falciparum [1]): 83% | Inhibition (Plasmodium falciparum [2]): 34% | Inhibition (HepG2): 6%

COC(=O)c1ccc(NC(=O)Nc2cccc(CCNCc3ccccc3)c2)cc1.O=C(O)C(F)(F)F
Inhibition (Plasmodium falciparum [1]): 96% | Inhibition (Plasmodium falciparum [2]): 10% | Inhibition (HepG2): 2%

Nc1nc(N)c2c(CCc3ccc(Cl)c(Cl)c3)cccc2n1
Inhibition (Plasmodium falciparum [1]): 100% | Inhibition (Plasmodium falciparum [2]): 83% | Inhibition (HepG2): 51%

OC(CNCc1ccccc1OCc1ccccc1)c1cc(C(F)(F)F)cc(C(F)(F)F)c1 (centres undefined)
Inhibition (Plasmodium falciparum [1]): 100% | Inhibition (Plasmodium falciparum [2]): 99% | Inhibition (HepG2): 3%

O=C(Cc1cccc(Cl)c1)N1CCc2cc3nccc(N4CCN5CCC[C@H]5C4)c3cc21
Inhibition (Plasmodium falciparum [1]): 96% | Inhibition (Plasmodium falciparum [2]): 4% | Inhibition (HepG2): 14%
